Data on 7 molecules can be found in PubChem BioAssay (NCATS).

The nature of assay [1]: qHTS assay for small molecule antagonists of peroxisome proliferator-activated receptor delta signaling (AID 588535; active = well fitted inhibition curve with a large enough effect in the signal ratio, with a control signal flat, not every such curve was filed as active; the % refers to the signal ratio;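 as to max response: cells co-treated with a PPAR-delta agonist as stimulator during compound exposure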). As to conditions: HEK293T PPARd-UAS-bla, beta-lactamase FRET ratio, 18 h; 460 nm channel. An outline of the steps:
(§1)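 Reporter: UAS-bla under PPAR-delta response element, HEK293T host. Medium: 2% charcoal/dextran FBS. Dosing: titration, 18 hrs, 37 C. Detection: CCF4, 2 hrs RT, 405 ex/460 and 530 em.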
In general terms: Quantitative high-throughput screening tests each substance at several concentrations.

Assay [2] concerns the target Peroxisome proliferator-activated receptor delta (Homo sapiens) (UniProt Q03181). The description is as above. As to conditions: HEK293T PPARd-UAS-bla, beta-lactamase FRET ratio, 18 h; series mostly up to 76.7 µM. In a few lines: as §1
The target in assay [3] is Peroxisome proliferator-activated receptor gamma (Homo sapiens) (UniProt P37231). In words: qHTS assay for small molecule agonists of peroxisome proliferator-activated receptor gamma signaling (AID 588536; active = well fitted curve in the direction sought with a large enough effect in the signal ratio, with a control signal flat, not every such curve was filed as active; the % refers to the signal ratio;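 also: 0% = DMSO basal wells and 100% = rosiglitazone at 2 µM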). As to conditions: HEK293 PPARg-UAS-bla, beta-lactamase ratio, 16 h, percent of rosiglitazone response, DMSO as zero; series mostly up to 76.7 µM. In a few lines:
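Test agents, titrated, stimulated HEK293 UAS-bla cells overnight (16 h, 37 C). Substrate CCF4 was then added for two hours at room temperature before fluorescence reading.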

The target in assay [4] is Vitamin D3 receptor (Homo sapiens) (UniProt P11473). In words: qHTS assay for small molecule antagonists of vitamin D receptor signaling (AID 588541; calls by dose curve;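 also: receptor activated by calcitriol during compound treatment; % is scaled to controls: 0 for no effect and ±100 for the full control effect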). The note with it: HEK293T VDR-UAS-bla, beta-lactamase ratio, antagonist mode; series mostly up to 76.7 µM. An outline of the steps:
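VDR-UAS-bla HEK293T cells (2000/well, 2% charcoal-stripped FBS) were treated with titrated compounds plus 1-alpha,25-dihydroxyvitamin D3 (50 nM or 3 nM final) for 16 h at 37 C. CCF4 beta-lactamase fluorescence was read; Hill fits gave IC50.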

Assay [5] is described as follows: qHTS assay for small molecule agonists of retinoid X receptor alpha signaling (AID 588544; calls by dose curve;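 as to activation: 0% = DMSO basal wells and 100% = reference agonist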). As to conditions: HEK293T RXRa-UAS-bla, beta-lactamase reporter, 18 h; 530 nm emission.
The target in assay [6] is Retinoic acid receptor RXR-alpha (Homo sapiens) (UniProt P19793). Described as above. As to conditions: HEK293T RXRa-UAS-bla, beta-lactamase reporter, 18 h; series mostly up to 76.7 µM.
In assay [7] the target is Thyroid hormone receptor beta (Homo sapiens) (UniProt P10828). In words: qHTS assay for small molecule agonists of thyroid hormone receptor beta signaling (AID 588545; calls by dose curve). As to conditions: TR-UAS-bla GripTite HEK 293, beta-lactamase ratio, agonist mode, 18 h; series mostly up to 76.7 µM. An outline of the steps:
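HEK 293 TR-UAS-bla; agonist mode; 18 hrs, 37 C; CCF4, ex 405/em 460 and 530 nm; norm. T3 10 nM = 100%, DMSO = 0%; Hill fit → EC50, efficacy.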

Assay [8] is described as follows: qHTS assay for small molecule antagonists of retinoid X receptor alpha signaling (AID 588546; active = well fitted inhibition curve with a large enough effect in the signal ratio, with a control signal flat, not every such curve was filed as active; the % refers to the signal ratio;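 also: cells stimulated with 9-cis-retinoic acid as agonist; % is scaled to controls: 0 for no effect and ±100 for the full control effect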). As to conditions: HEK293T RXRa-UAS-bla, beta-lactamase ratio, antagonist mode; measured here: W530 green channel, cytotoxicity proxy. In a few lines: (§2)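 Beta-lactamase reporter inhibition, read as CCF4 fluorescence ratio (ex 405, em 460/530 nm) after 2 h at RT. HEK293T UAS-bla cells, 2500/well, were stimulated with 9-cis-RA at 500 or 100 nM final alongside test compound for 18 h at 37 C.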

The target in assay [9] is Retinoic acid receptor RXR-alpha (Homo sapiens) (UniProt P19793). Described as above. The note with it: HEK293T RXRa-UAS-bla, beta-lactamase ratio, antagonist mode. An outline of the steps:
as §2

Assay [10] deals with Thyroid hormone receptor beta (Homo sapiens) (UniProt P10828). In words: qHTS assay for small molecule antagonists of thyroid hormone receptor beta signaling (AID 588547; active = well fitted inhibition curve with a large enough effect in the signal ratio, with a control signal flat, not every such curve was filed as active; the % refers to the signal ratio;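 also: cells stimulated with 0.4 nM T3 agonist during compound exposure; % is scaled to controls: 0 for no effect and ±100 for the full control effect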). As to conditions: TR-UAS-bla HEK293, beta-lactamase ratio, antagonist mode, 18 h. In a few lines:
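TR-UAS-bla GripTite HEK293 cells in 2% charcoal/dextran FBS medium were preincubated 4 h at 37 C, given compound (0.59 nM to 92 uM) plus 0.4 nM T3 (final) for 18 h, then CCF4 for 2 h at RT; Hill fit gave IC50.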

The nature of assay [11]: qHTS assay for small molecule activators of the p53 signaling pathway (AID 651743; active = well fitted activation curve with a large enough effect in the signal ratio, not every such curve was filed as active; the % refers to the signal ratio; also: % of control where 0% means no effect). The note with it: HCT-116 p53RE-bla, beta-lactamase FRET ratio, 16 h; activation: stronger effect = higher value. An outline of the steps: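 Cell-based beta-lactamase reporter (p53 response elements, HCT-116 background). After a 5-hour preincubation, cells received compound for 16 hours at 37 C; substrate development ran 2 hours at room temperature.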

The nature of assay [12]: qHTS assay for environmental chemicals that activate the Aryl hydrocarbon Receptor (AhR) signaling pathway (AID 651777). Also: % of control where 0% means no effect; nearly all actives have a fitted effect of over 15% in size. The note with it: 1A2-DRE human hepatoma cells, luciferase, 24 h; activation: stronger effect = higher value. An outline of the steps:
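Quantitative HTS in stably transfected human liver-derived cells whose luciferase gene sits downstream of the CYP1A2 promoter and dioxin response element. After 24 hr exposure at 37 C, One-Glo luminescence was measured.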

Assay [13] concerns the target Peroxisome proliferator-activated receptor alpha (Homo sapiens) (UniProt Q07869). In words: qHTS assay for small molecule agonists of the peroxisome proliferator-activated receptor alpha (PPARalpha) signaling pathway (AID 651778). Also: potency is read from the fitted curve at half-maximal effect. As to max response: % of control where 0% means no effect. The note with it: PathHunter PPARalpha complementation, chemiluminescence, 6 h; max response: stronger effect = higher value. In a few lines: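 Cells plated at 2,000/well and held overnight at 37 C, 5% CO2, then compound added by pin tool for 6 hr; after PathHunter detection reagent and 60 min at room temperature, chemiluminescence from enzyme complementation was read.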

The nature of assay [14]: qHTS assay for small molecule agonists of the antioxidant response element (ARE) signaling pathway measured by Nrf2-dependant transcriptional activity (AID 720636; active = well fitted curve in the direction sought with a large enough effect in the repeat runs; an effect the other way counts as inactive or inconclusive; also: % of control where 0% means no effect). As to conditions: ARE-luc HepG2, Nrf2 luciferase reporter, 16 h; series mostly up to 92.4 µM. In a few lines:
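Quantitative HTS format in HepG2 cells stably expressing an ARE-luciferase reporter; 16 hr compound treatment at 37 C, luciferase signal detected with ONE-Glo.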

A short description of assay [15]: qHTS assay for small molecule agonists of the antioxidant response element (ARE) signaling pathway measured by Nrf2-dependant transcriptional activity - cell viability counter screen (AID 720653; active = well fitted curve in the direction sought with a large enough effect in the repeat runs; an effect the other way counts as inactive or inconclusive; also: % is scaled to controls: 0 for no effect and ±100 for the full control effect). As to conditions: ARE-bla HepG2 viability, CellTiter-Glo ATP luminescence, 16 h; max response: stronger effect = lower value. An outline of the steps:
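ARE-bla HepG2 cells (2,000/well) rested 5 hrs at 37C/5% CO2, then exposed to compounds in DMSO for 16 hrs. Viability was read in the same wells as intracellular ATP by luminescence, 30 min at room temperature after reagent addition.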

Assay [16] in a line: qHTS assay for cell viability of HEK293 cells (AID 743288). Also: % is scaled to controls: 0 for no effect and ±100 for the full control effect; nearly all actives have a fitted effect of over 50% in size. The note with it: ATP luminescence (CellTiter-Glo), 18 h; max response: stronger effect = lower value. An outline of the steps:
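The Tox21 protocol used parental HEK293 cells treated for 18 h at 37 C with compounds delivered by pintool; ATP-coupled luminescence after 30 min at room temperature gave viability.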

Assay [17] is described as follows: qHTS assay for cell viability of the p53RE-bla HCT-116 cell line (AID 743292). Also: % is scaled to controls: 0 for no effect and ±100 for the full control effect; nearly all actives have a fitted effect of over 55% in size. The note with it: p53RE-bla HCT-116 viability, ATP luminescence, 16 h; series mostly up to 95 µM. An outline of the steps: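 Viability of compound-treated p53RE-bla HCT-116 cells is taken from ATP-dependent luciferase luminescence. Treatment lasts 16 h at 37 C after a 5 h settling period; detection follows 30 min at room temperature.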

Assay [18] concerns the target Nuclear receptor subfamily 1 group I member 2 (Rattus norvegicus) (UniProt Q9R1A7). Description: qHTS assay for small molecule activators of the rat pregnane X receptor (rPXR) signaling pathway (AID 651751; call rule not given here; also: 0% is about no effect). As to conditions: rPXR reporter cells, luciferase (One-Glo), 24 h.
Assay [19] is described as follows: qHTS assay for small molecule activators of the human pregnane X receptor (PXR) signaling pathway (AID 720659; call rule not given here; also: 0% is about no effect). The note with it: DPX-2 HepG2 CYP3A4-luciferase, 24 h; series mostly up to 92.3 µM.
The target in assay [20] is Estrogen receptor (Homo sapiens) (UniProt P03372). In words: qHTS assay for small molecule agonists of estrogen receptor alpha signaling (AID 588514; calls by dose curve;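 also: 0% = vehicle only and 100% = reference agonist; nearly all actives have a fitted effect of over 70% in size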). As to conditions: ER-alpha-UAS-bla HEK293, beta-lactamase ratio, 18 h; series mostly up to 76.8 µM. In a few lines: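 Cells were plated at 5000/well, incubated 4 hrs at 37 C, dosed with compound titration series, incubated 18 hrs at 37 C, loaded with CCF4 dye for 2 hrs at RT, then fluorescence was read.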

Results filed as inconclusive are left out. Calls of active or inactive are those of the source. Unless noted, calls follow the shape of the dose curve; as a rule, active = well fitted curve in the direction sought with a large enough effect; inconclusive = small, poorly fitted or top-dose-only effect, or another doubt; inactive = no such curve, though single readings can be large; an effect the other way counts as inactive or inconclusive.

Nuclear receptor subfamily 1 group I member 2 (Rattus norvegicus), sequence (Q9R1A7 whole entry, looked up): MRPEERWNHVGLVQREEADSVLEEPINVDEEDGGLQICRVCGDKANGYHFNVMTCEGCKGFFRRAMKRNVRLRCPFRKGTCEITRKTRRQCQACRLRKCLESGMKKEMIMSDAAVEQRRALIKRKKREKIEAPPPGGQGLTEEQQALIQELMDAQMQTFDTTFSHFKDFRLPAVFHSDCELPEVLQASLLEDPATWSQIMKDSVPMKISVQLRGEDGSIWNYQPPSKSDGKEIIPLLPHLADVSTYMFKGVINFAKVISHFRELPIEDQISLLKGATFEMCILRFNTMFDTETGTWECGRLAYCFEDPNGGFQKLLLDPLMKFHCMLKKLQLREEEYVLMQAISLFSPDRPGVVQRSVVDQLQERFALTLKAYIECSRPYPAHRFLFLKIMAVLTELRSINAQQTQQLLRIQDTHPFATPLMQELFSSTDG
Thyroid hormone receptor beta (Homo sapiens), sequence (P10828 whole entry, looked up): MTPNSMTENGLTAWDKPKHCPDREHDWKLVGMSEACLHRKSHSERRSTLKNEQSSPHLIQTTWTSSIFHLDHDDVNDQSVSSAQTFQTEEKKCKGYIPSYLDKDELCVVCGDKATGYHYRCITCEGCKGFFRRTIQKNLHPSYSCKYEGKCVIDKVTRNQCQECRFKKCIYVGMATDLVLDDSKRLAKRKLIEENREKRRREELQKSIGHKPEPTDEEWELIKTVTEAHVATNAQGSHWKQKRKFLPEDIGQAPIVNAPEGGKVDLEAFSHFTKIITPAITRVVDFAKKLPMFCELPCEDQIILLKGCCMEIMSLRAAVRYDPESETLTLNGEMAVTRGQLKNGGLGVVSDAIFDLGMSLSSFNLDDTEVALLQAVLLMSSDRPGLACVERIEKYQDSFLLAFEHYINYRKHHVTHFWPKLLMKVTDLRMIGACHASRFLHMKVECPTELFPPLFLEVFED
Peroxisome proliferator-activated receptor alpha (Homo sapiens), sequence (Q07869 whole entry, looked up): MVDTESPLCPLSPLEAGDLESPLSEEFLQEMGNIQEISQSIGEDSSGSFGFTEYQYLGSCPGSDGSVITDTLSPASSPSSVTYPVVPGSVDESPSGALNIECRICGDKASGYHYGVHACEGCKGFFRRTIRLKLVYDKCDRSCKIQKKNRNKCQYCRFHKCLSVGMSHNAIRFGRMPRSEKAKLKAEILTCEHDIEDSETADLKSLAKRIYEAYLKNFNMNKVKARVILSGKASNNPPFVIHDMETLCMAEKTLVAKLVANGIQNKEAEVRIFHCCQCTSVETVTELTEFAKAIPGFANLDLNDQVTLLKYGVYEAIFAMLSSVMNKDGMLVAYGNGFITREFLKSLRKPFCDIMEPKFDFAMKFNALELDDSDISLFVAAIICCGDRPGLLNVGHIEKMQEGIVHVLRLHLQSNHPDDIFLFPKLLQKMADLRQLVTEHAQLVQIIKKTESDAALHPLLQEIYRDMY
Vitamin D3 receptor (Homo sapiens), sequence (P11473 whole entry, looked up): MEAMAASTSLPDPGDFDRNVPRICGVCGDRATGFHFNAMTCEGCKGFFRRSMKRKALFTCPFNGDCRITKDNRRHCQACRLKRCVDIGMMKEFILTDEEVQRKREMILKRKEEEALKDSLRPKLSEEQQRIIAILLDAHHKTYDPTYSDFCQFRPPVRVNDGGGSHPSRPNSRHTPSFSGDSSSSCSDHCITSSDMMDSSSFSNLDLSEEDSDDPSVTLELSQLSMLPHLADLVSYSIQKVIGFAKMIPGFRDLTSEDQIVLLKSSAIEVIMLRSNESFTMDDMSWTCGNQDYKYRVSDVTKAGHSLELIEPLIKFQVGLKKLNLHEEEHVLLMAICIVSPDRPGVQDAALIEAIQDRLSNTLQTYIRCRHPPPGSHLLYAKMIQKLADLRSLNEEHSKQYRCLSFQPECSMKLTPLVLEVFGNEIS
Peroxisome proliferator-activated receptor delta (Homo sapiens), sequence (Q03181 whole entry, looked up): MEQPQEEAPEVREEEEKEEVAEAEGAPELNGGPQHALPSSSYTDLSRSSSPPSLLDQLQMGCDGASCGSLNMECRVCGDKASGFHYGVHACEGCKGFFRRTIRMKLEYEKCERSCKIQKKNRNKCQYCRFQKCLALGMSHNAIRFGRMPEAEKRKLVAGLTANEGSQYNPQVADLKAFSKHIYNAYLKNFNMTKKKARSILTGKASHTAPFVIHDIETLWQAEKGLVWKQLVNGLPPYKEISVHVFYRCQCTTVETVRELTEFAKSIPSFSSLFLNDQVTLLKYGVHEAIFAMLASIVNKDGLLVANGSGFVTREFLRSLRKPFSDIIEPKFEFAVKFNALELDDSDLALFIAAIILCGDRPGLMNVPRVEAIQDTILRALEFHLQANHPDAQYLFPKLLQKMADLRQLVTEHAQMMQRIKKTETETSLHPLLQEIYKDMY
Peroxisome proliferator-activated receptor gamma (Homo sapiens), sequence (P37231 whole entry, looked up): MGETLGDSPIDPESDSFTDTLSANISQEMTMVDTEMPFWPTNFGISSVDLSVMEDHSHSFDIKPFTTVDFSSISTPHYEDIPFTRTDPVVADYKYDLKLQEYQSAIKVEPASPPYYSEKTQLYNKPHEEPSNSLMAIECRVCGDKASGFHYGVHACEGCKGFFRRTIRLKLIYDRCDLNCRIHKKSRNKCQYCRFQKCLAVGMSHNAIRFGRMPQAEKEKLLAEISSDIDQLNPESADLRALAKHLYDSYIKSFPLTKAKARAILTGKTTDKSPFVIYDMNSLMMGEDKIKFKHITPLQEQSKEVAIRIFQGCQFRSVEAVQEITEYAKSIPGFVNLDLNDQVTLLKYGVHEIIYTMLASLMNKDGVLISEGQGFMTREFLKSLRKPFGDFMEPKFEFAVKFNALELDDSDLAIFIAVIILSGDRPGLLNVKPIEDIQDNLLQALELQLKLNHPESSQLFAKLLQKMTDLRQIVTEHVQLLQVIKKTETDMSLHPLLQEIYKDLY
Retinoic acid receptor RXR-alpha (Homo sapiens), sequence (P19793 whole entry, looked up): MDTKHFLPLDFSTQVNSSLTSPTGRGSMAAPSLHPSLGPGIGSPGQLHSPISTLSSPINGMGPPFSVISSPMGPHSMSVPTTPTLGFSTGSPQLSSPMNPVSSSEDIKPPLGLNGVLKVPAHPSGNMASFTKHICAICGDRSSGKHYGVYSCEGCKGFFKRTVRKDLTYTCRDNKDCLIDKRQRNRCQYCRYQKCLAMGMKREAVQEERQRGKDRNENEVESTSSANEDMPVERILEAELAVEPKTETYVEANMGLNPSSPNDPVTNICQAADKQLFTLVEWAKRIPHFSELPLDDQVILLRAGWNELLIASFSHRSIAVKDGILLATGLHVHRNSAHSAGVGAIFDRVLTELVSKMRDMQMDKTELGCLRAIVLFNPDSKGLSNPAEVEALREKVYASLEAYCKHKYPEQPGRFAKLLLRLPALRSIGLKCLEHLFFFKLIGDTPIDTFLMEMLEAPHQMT
Estrogen receptor (Homo sapiens), sequence (P03372 whole entry, looked up): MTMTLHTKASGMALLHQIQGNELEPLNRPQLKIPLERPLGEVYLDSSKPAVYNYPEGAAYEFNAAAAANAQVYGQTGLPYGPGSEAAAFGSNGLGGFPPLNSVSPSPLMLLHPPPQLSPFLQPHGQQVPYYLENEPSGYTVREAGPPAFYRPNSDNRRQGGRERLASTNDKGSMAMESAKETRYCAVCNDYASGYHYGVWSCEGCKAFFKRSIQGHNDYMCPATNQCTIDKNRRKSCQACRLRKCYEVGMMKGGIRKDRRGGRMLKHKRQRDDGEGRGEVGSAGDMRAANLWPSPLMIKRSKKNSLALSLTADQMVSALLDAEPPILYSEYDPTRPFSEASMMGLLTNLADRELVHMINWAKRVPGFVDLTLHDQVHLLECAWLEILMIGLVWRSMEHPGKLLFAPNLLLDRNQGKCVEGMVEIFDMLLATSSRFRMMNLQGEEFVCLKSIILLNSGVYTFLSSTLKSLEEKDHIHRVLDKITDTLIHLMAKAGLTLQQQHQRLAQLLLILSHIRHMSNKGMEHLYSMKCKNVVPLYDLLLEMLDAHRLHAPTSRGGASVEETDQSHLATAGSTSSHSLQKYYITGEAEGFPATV

Consider `OCc1cccc(Oc2ccccc2)c1`, for which the max response in assay [1] was -2.37%; in [5], -8.28%; in [8], -14.1%; in assay [9] it was 9.52% (inactive); in assay [13], -0.0897% (inactive); in assay [15] it was 2.09% (inactive). The max response in [16] was 2.32% (inactive); in assay [18], -3.09% (inactive). Further, the Potency entry in [2], in assay [4], in assay [6], in assay [7], in [14] and in [17] was “inactive” in each case. Moreover, the result in [3] and in assay [19] was inactive. In addition, the activity change % (negative = inhibition) in assay [10] is 9.19% (inactive). In addition, the activation in assay [11] is -1.52% (inactive); in assay [12] it was 1.11% (inactive).
As for `C=CCCCCCCCCCCCC`, the max response in assay [1] is 14.9%; in [5], -6.65%; in assay [8] it was -3.7%; in assay [9], 10.9% (inactive); in assay [13], -1.61% (inactive); in [15], 1.55% (inactive). The figures for the max response in [16] and in assay [18] were 5.27% (inactive) and 1.46% (inactive), respectively. Further, the Potency entry in assay [2], in assay [4], in [6], in assay [7], in assay [14] and in assay [17] was “inactive” each time. Besides, the result in assay [3] and in [19] was inactive. The activation in assay [11] was -3% (inactive); in assay [12], 0.249% (inactive).
As for `Cc1ccc(S(=O)(=O)C(I)I)cc1`, the Potency entry in assay [20], in [6] and in [14] was “inactive” each time. In [5], the max response was -69.8%. Moreover, the activation in [11] is 4.66% (inactive); in assay [12] it was -11.1% (inactive). The molecule was called inactive in assay [19].
With `CCCCCCCCCCCC[N+](C)(C)[O-]`, the max response is -19.7% in assay [1], 0.14% (inactive) in [13], -6.24% (inactive) in [15] and -22.6% (inactive) in [16]. Also, the Potency entry in assay [2], in assay [4] and in assay [17] was “inactive” each time. For the same molecule, in assay [3], the result was inactive. In [10], the activity change % (negative = inhibition) was -1.65% (inactive). The activation in [11] is 1.24% (inactive); in [12] it was 9.07% (inactive).
Take `O=C1NC(=O)C(Cc2ccc(OCCN3COc4ccccc4C3=O)cc2)S1` (configuration not stated): the Potency entry in assay [7] and in assay [17] was “inactive” throughout. Further, the max response was 33.2% in [8]; -11.1% (inactive) in assay [9]; -6.38% (inactive) in assay [15]; -10.2% (inactive) in [16]; 1.08% (inactive) in assay [18]. In addition, the activation in assay [11] is 0.726% (inactive); in assay [12], 13.4% (inactive). The Potency in [13] was 17.8 µM (active).
On to `OCCC(F)(F)C(F)(F)C(F)(F)C(F)(F)C(F)(F)C(F)(F)C(F)(F)C(F)(F)F`, for which the max response in assay [1] was -9.21%; in [5] it was -23.4%; in assay [8], -18.9%; in [9], -9.11% (inactive); in assay [13] it was 0.874% (inactive); in [15], -8.07% (inactive). Further, the max response in assay [16] is -9.6% (inactive); in assay [18], -1.29% (inactive). Besides, the Potency entry in assay [2], in assay [4], in assay [6], in [7], in assay [14] and in assay [17] was “inactive” in each case. The figures for the activation in assay [11] and in assay [12] were 2.93% (inactive) and 0.162% (inactive), respectively.
For `C=C(C)C(=O)OCCN(C)C`, the Potency result in assay [20], in assay [2], in assay [4], in assay [7], in [14] and in assay [17] was “inactive” each time. For the same molecule, the max response was -44.3% in assay [1]; 0.555% in assay [8]; -0.281% (inactive) in assay [13]; -4.72% (inactive) in [15]; -8.88% (inactive) in assay [16]; 5.37% (inactive) in [18]. Besides, the activity change % (negative = inhibition) in assay [10] was 5.49% (inactive). For the same molecule, the activation was -0.52% (inactive) in assay [11] and 0.477% (inactive) in [12]. For the same molecule, in assay [19], the molecule was classed as inactive.
